# High-throughput results (PubChem BioAssay)
# HT1080 IDH1KD tx – qHTS for induction of synthetic lethality in tumor cells producing 2HG: qHTS for the HT-1080-IDH1KD cell line; 2% of 360,000 active; Potency, µM (top dose mostly 46.1 µM), actives largely listed as cytotoxic; AID 686971, 2013; HT-1080 IDH1 knockdown viability, ATP luminescence, 48 h
#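 Knockdown cells (IDH1KD HT-1080) received compounds 2 h after plating at 750 cells/well and were kept 48 h at 37 °C in 5% FBS RPMI. A CellTiter-Glo luminescence read gave % activity for curve fitting.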
# SW480 rereplic – A quantitative high throughput screen for small molecules that induce DNA re-replication in SW480 colon adenocarcinoma cells. SW480 DNA re-replication, Hoechst DNA content imaging, 48 h. Potency, µM (doses to about 46.1 µM), usual class: activators. 1.8% of 340,000 active. AID 624297, 2012; further: nearly all actives have a fitted effect of over 55% in size
#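 250 cells/well; 23 nL cpd via pin tool; 48 hr, 37 C, 5% CO2; Hoechst 40 min; imager read of total nuclear intensity, ex 405/em 500-530 nm.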
# KB-V1 cytotox – qHTS assay for MDR1-selective chemotherapeutics: Primary screen using the drug-selected MDR subline cells KB-V1; KB-V1 MDR cells viability, CellTiter-Glo, 72 h; Potency, µM (top dose mostly 46.1 µM), actives largely listed as cytotoxic; 3.4% of 400,000 active; further: nearly all actives have a fitted effect of over 60% in size
#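 Cells of the MDR subline KB-V1 are plated, dosed with compound at multiple concentrations, and incubated 72 h at 37 degrees C; CellTiter-Glo is then added and luminescence read after 10 min.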
# MCF10A rereplic – A quantitative high throughput screen for small molecules that induce DNA re-replication in MCF 10a normal breast cells; MCF 10A DNA re-replication, Hoechst nuclear intensity, 48 h; Potency, µM (top dose mostly 46.1 µM), usual class: activators; 2.9% of 350,000 active; AID 624296, 2012; further: nearly all actives have a fitted effect of over 50% in size
# KB-3-1 tox – qHTS assay for MDR1-selective chemotherapeutics: Primary screen using the parental adenocarcinoma cell KB-3-1. KB-3-1 viability, CellTiter-Glo ATP luminescence, 72 h. Potency, µM (top dose mostly 46.1 µM), actives largely listed as cytotoxic. 1.4% of 400,000 active; further: nearly all actives have a fitted effect of over 60% in size
#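 KB-3-1 cells, DMEM (no phenol red) + 10% FBS; compound by pin transfer, 72 h, 37 °C. Readout: CellTiter-Glo luminescence after 10 min. Data normalized, curve-fitted.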
# HT1080NT lethal – qHTS for induction of synthetic lethality in tumor cells producing 2HG: qHTS for the HT-1080-NT fibrosarcoma cell line. HT-1080-NT fibrosarcoma viability, CellTiter-Glo ATP luminescence, 48 h. Potency, µM (top dose mostly 46.1 µM), hits mostly cytotoxic. 1.6% of 360,000 active. AID 686970, 2013;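 further: NT is the 2HG producing partner of a matched IDH1 knockdown line; nearly all actives have a fitted effect of over 55% in size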
#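 A 48-hour cytotoxicity screen used HT-1080-NT cells plated 2 hours before compound delivery. ATP-based CellTiter-Glo luminescence measured viability, normalized to DMSO and no-cell controls.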
# Hits are given with their value; i = inactive; ? = inconclusive; nt = not tested or not shown; [ ] = dose if it differs, or a comment. This is a sample that favours compounds with a hit; in the whole collection about 7.9% have one here. The call rests on the fitted dose curve; in most records, active means well fitted curve in the direction sought with a large enough effect; inconclusive means small, poorly fitted or top-dose-only effect, or another doubt; inactive means no such curve, though single readings can be large; an effect the other way counts as inactive or inconclusive.
SMILES,HT1080 IDH1KD tx,SW480 rereplic,KB-V1 cytotox,MCF10A rereplic,KB-3-1 tox,HT1080NT lethal
CC(=O)c1ccc(OCC(=O)c2cc(C)n(-c3ccc4c(c3)OCO4)c2C)cc1,?,i,8.2µM,i,?,i
COc1ccc2oc(C)c(C(=O)c3ccc([N+](=O)[O-])cc3)c2c1,i,i,14.6µM,?,?,i
Cc1ccc2c(CSc3nnc4ccccn34)cc(=O)oc2c1C,i,i,16.4µM,i,i,i
O=C(CN1CCN(S(=O)(=O)c2ccc(Cl)cc2)CC1)Nc1ccc2c(c1)CCC2,i,i,i,i,?,i
CN1C(=O)C(CC(=O)Nc2ccc(Cl)cc2)N(Cc2ccco2)C1=S (stereo not given),i,i,i,21µM,i,i
COc1ccc(-c2cn(-c3ccccc3)c(=S)[nH]2)cc1OC,i,i,i,i,3.3µM,i
C/C(=N\OC(=O)c1c(-c2c(F)cccc2Cl)noc1C)c1nccs1,i,i[1.84 µM],i,i,i,i
CC1(C)C(=Cc2ccccc2)C(=O)c2ccccc21,i,nt,i,nt,i,i
CCN1CCN(c2nc3ccccc3nc2C(C#N)S(=O)(=O)c2ccc(C)cc2)CC1 (stereo not given),i,i,i,i,?,i
C[C@@H]1CN([C@H](C)CO)C(=O)CCCn2cc(nn2)CO[C@H]1CN(C)C(=O)Nc1cccc(F)c1,i,nt,i,nt,i,i
COc1ccc(/C=C2\Sc3ccc(C(=O)NCc4cccnc4)cc3N(C)C2=O)cc1OC,23µM,?,i,?,i,23µM
CCCCn1c(CNC(=O)C23CC4CC(CC(C4)C2)C3)nnc1SC(C)CC (stereo not given),?,i,21µM,?,?,?
O=C(Nc1ncn[nH]1)c1ccc(Cl)c(S(=O)(=O)N2CCCCCC2)c1,i,i,21µM,i,i,i
COC(=O)[C@@H](Cc1c[nH]c2ccccc12)NCc1ccc(B(O)O)cc1,i,1.16µM,i,i,i,i
O=C(CCN1CCC(c2ccccc2)C1)c1ccccc1 (stereo not given),?,?,i,?,i,i
CS(=O)(=O)N(CC(=O)NC1CCCC1)Cc1ccc(Cl)cc1,i,i,15µM,i,i,i
CN(C)CCCN(C(=O)c1ccc(C(=O)c2ccccc2)cc1)c1nc2cc3c(cc2s1)OCO3,?,?,20.6µM,?,?,?
O=C1C(Cl)=C(NCCCO)C(=O)c2ccccc21,?,?,i,?,23µM,?
Cc1cc(C(=O)CCl)c(C)n1CCc1ccccc1,?,?,?,i,?,13µM
CC(C)CCCC(C)NC(=O)c1cc(S(=O)(=O)N2CCCCC2)ccc1N1CCOCC1 (stereo not given),i,i,i,i,?,i[9.24 µM]
CCNC(=O)C1(C)CCCN(Cc2ccc(Oc3ccccc3)cc2)C1 (stereo not given),i,nt,?,nt,i,i
CC(=O)Nc1ccc(NC(=O)Cn2c(=O)n(-c3ccccc3)c(=O)c3oc4ccccc4c32)cc1,i,i,i,i,i,i
COc1ccc2nc(Nc3nc(CSc4nnc(C)s4)cc(=O)[nH]3)nc(C)c2c1,nt,i,nt,i,nt,nt
CCOC(=O)c1cc2c(=O)n3cccc(C)c3nc2n(Cc2ccco2)c1=NC(=O)c1ccc(C)cc1,i,i,i,i,i,i
COc1ccc(NC(=O)CN(C)CC(=O)Nc2ccccc2SC)cc1,i,i,21µM,i,i,i
O=C(CCl)Nc1cc2[nH]c(=O)[nH]c2cc1Br,6.51µM,?,14.6µM,20.6µM,?,10.3µM
CC(C)(C)c1ccc(N=C2SCC(=O)N2Cc2cccs2)cc1,?,?,?,23µM,i,?
